The text below walks through data of PubChem BioAssay (NCATS).

Experiment [1] addresses Cytochrome P450 1A2 (Homo sapiens) (UniProt P05177). Kind of experiment: p450-cyp1a2 (AID 410; calls by dose curve;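 also: -100% = full effect of reference inhibitor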). In a few lines:
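20nM CYP1A2, 100uM Luciferin-ME (=Km), 100mM KPO4; cpd 10 min RT; +NADPH regen, 60 min RT; stop/detect 20 min; luminescence. Normalized to furafylline 57 uM = full inhibition.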

Experiment [2] addresses Glucocorticoid receptor (Homo sapiens) (UniProt P04150). Nature of the experiment: GR-EFC Redistribution (AID 451; calls by dose curve; also: potency is read from the fitted curve at half-maximal effect). As to conditions: CHO-K1 GR-EFC translocation, beta-gal luminescence, 2 h. The essentials: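 Translocation of GR-ED fusion to nuclear EA restores b-gal, read by luminescence after 1 h room-temperature detection. Engineered CHO-K1 biosensor cells, 1,000/well, exposed 2 h at 37 C to titrations up to 46 uM final.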

In experiment [3] the target is Mitogen-activated protein kinase 10 (Mus musculus) (UniProt Q61831). Kind of experiment: JNK3 AlphaScreen Assay (AID 530; active = well fitted curve in either direction with a large enough effect, not every such curve was filed as active;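 also: kinase came from lysate of stimulated human HepG2 cells; signal reports phosphorylation of biotinylated GST-cJun 1-79 at Ser73 with 10 µM ATP; % is scaled to controls: 0 for no effect and ±100 for the full control effect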). The essentials:
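Kinase buffer: 20 mM Tris-HCl pH 7.6, 10 mM MgCl2, 1 mM DTT, 0.1 mM Na3VO4, 0.01% Tween-20; ATP 10 uM. Substrate biotin-GST-cJun(1-79), enzyme from activated HepG2 lysates. Detection by Ser73 phospho-antibody AlphaScreen.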
(In general: Bead proximity is the source of the signal in Alpha formats.)

Experiment [4] deals with 3',5'-cyclic-AMP phosphodiesterase 4B (Homo sapiens) (UniProt Q07343). Kind of experiment: qHTS Assay for Inhibitors of PDE-IV (AID 607; active = well fitted activation curve with a large enough effect in the main read-out, with a control signal flat, not every such curve was filed as active; also: % of control where 0% means no effect). In a few lines:
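Live HEK293 cells with a modified cyclic nucleotide-gated (CNG) channel report intracellular cAMP via membrane-potential dye fluorescence (ex 535/em 590 nm). Endogenous PDE-IV was targeted. Compounds were tested at up to 22.9 uM final; RO 20-1724 100 uM served as control.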
Background: In qHTS, concentration-response curves come from the screen itself.

Experiment [5] has as its target Cytochrome P450 2D6 (Homo sapiens) (UniProt P10635). Kind of experiment: qHTS Assay for Inhibitors and Substrates of Cytochrome P450 2D6 (AID 891). Also: potency is read from the fitted curve at half-maximal effect; nearly all actives have a fitted effect of over 60% in size. The essentials:
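Luminescent read-out of luciferin formed by 5 nM human CYP2D6 demethylating 30 uM Luciferin-ME EGE (Km level) over 60 min at room temperature after NADPH regeneration addition. Data normalized to full inhibition by 1.43 uM quinidine.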

The nature of experiment [6]: qHTS Assay for Lipid Storage Modulators (AID 1519; calls by dose curve). To be noted: Drosophila S3 cells, BODIPY lipid droplet/cell ratio, laser cytometry, cells loaded with oleic acid; for activity change, negative = inhibition: at 57.5 µM (top of the series). In a few lines: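 Cells seeded at 5,000 per well were treated with compounds over a concentration series and loaded with oleic acid (400 uM, as added). Lipid droplet fluorescence (488 nm excitation, 500-530 nm channel) was read by laser-scanning cytometry and normalized to 20 uM Triacsin C.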

The target of experiment [7] is Ubiquitin carboxyl-terminal hydrolase 1 (Homo sapiens) (UniProt O94782). Kind of experiment: Inhibitors of USP1/UAF1: Pilot qHTS (AID 504865).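 Also: rhodamine fluorescence freed from ubiquitin-rhodamine substrate followed over time; top concentration of the series differs between compounds; % is scaled to controls: 0 for no effect and ±100 for the full control effect; nearly all actives have a fitted effect of over 35% in size.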 The essentials: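 In 50mM HEPES pH 7.8 containing 0.5mM EDTA, 1mM TCEP, 0.1 mg/ml BSA and 0.01% Tween-20, 1nM USP1/UAF1 is exposed to compound for 15 min, then Ub-Rho (150nM final) is added and fluorescence is read over time.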
Sequence of Ubiquitin carboxyl-terminal hydrolase 1 (Homo sapiens) (O94782 whole entry, looked up): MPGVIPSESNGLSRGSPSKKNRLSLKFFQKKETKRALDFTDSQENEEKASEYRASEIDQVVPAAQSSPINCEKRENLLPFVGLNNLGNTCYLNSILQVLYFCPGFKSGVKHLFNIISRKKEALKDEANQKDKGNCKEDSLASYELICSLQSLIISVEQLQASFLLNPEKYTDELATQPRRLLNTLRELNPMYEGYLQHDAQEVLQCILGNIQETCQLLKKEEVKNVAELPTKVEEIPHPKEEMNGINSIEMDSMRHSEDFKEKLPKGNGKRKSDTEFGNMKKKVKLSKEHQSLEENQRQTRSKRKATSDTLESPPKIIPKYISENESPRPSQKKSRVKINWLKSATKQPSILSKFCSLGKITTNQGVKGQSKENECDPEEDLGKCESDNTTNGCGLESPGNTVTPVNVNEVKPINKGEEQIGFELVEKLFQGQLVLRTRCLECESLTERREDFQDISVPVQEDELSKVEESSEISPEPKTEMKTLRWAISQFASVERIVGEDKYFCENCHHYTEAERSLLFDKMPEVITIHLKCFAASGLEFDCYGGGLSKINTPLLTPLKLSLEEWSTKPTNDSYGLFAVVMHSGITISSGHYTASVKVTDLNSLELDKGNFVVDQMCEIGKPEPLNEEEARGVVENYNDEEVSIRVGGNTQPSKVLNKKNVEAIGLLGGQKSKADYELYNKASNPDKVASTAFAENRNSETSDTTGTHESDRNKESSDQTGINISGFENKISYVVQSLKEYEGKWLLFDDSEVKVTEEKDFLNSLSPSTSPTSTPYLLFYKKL

The target in experiment [8] is DNA dC->dU-editing enzyme APOBEC-3G (Homo sapiens) (UniProt Q9HC16). Kind of experiment: qHTS for inhibitors of Vif-A3G interactions: Validation (AID 588379). Also: 0% is about no effect. In a few lines: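 Yellow fluorescence (Ex 488, Em 500-530) of Vif-coexpressing HeLa A3G-eYFP cells, scanned by Acumen cytometer, reports blocked A3G degradation. Cells plated at 700/well overnight at 37 deg C before compound addition, then a further overnight compound incubation at 37 deg C.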
Sequence of DNA dC->dU-editing enzyme APOBEC-3G (Homo sapiens) (Q9HC16 whole entry, looked up): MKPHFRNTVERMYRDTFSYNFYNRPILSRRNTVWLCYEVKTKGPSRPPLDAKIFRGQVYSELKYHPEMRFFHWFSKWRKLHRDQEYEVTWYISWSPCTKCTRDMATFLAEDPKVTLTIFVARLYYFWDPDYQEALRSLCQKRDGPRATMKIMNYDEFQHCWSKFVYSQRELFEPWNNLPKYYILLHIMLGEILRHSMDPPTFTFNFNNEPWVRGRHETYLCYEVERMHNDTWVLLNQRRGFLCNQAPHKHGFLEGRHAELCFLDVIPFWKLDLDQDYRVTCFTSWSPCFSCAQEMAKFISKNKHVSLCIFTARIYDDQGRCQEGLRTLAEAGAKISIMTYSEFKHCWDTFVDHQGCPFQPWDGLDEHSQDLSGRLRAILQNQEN

Experiment [9] relates to Zika virus NS2B-NS3 protease. Kind of experiment: Primary screen GU AMC qHTS for Zika virus inhibitors (AID 1347154).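 Also: 0% = no-inhibitor control and -100% = no-enzyme control; nearly all actives have a fitted effect of over 70% in size.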 The essentials:
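Fluorogenic AMC-substrate cleavage by noncovalent NS2B-NS3 protease complex (25 nM, pH 8.0 Tris buffer with Tween 20) followed for 15 minutes at room temperature (~20% conversion). Percent inhibition from ex340/em450 signal change, fitted by 4-parameter Hill equation.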

In experiment [10] the target is Rap guanine nucleotide exchange factor 4 (Homo sapiens) (UniProt Q8WZA2). Kind of experiment: Confirmatory qHTS for antagonist of cAMP-regulated guanine nucleotide exchange factor 4 (EPAC2) (AID 1645885). Also: potency is read from the fitted curve at half-maximal effect; nearly all actives have a fitted effect of over 25% in size.
Sequence of Rap guanine nucleotide exchange factor 4 (Homo sapiens) (Q8WZA2 whole entry, looked up): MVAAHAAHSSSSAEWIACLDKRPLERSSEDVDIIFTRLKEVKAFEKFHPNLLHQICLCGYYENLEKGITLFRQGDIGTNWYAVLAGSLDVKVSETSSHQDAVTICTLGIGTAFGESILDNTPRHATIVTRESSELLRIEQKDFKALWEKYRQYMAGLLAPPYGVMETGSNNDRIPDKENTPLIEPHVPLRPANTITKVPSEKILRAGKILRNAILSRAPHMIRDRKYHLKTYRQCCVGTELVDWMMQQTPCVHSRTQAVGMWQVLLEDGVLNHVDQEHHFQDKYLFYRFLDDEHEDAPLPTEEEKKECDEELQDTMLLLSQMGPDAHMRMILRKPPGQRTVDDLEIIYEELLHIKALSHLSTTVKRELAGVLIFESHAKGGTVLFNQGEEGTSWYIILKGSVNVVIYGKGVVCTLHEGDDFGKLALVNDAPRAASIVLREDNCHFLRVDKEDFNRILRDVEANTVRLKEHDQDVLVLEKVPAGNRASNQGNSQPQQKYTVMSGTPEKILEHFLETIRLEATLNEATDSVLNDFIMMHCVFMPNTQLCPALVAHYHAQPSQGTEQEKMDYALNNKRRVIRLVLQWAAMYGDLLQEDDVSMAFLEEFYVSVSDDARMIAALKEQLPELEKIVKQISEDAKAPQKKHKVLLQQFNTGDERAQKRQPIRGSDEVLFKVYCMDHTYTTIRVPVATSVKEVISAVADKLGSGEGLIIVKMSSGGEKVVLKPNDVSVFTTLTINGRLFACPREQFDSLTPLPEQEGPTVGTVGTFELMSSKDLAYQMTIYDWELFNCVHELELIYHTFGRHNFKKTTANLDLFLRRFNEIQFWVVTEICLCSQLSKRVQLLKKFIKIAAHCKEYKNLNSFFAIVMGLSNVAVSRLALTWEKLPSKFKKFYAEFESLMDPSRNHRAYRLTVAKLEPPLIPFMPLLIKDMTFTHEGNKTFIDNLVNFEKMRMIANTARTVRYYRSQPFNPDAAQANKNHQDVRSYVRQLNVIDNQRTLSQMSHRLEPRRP
For experiment [11], the target named is Glucocorticoid receptor (Homo sapiens) (UniProt P04150). Kind of experiment: GR-GFP Redistribution (AID 450;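 active = compounds whose dose series gives a full or clear partial fitted curve of increased nuclear translocation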; also: potency is read from the fitted curve at half-maximal effect). To be noted: U2OS GR-GFP nuclear translocation, laser cytometry, 2 h.
Sequence of Glucocorticoid receptor (Homo sapiens) (P04150 whole entry, looked up, the tested form may be a part): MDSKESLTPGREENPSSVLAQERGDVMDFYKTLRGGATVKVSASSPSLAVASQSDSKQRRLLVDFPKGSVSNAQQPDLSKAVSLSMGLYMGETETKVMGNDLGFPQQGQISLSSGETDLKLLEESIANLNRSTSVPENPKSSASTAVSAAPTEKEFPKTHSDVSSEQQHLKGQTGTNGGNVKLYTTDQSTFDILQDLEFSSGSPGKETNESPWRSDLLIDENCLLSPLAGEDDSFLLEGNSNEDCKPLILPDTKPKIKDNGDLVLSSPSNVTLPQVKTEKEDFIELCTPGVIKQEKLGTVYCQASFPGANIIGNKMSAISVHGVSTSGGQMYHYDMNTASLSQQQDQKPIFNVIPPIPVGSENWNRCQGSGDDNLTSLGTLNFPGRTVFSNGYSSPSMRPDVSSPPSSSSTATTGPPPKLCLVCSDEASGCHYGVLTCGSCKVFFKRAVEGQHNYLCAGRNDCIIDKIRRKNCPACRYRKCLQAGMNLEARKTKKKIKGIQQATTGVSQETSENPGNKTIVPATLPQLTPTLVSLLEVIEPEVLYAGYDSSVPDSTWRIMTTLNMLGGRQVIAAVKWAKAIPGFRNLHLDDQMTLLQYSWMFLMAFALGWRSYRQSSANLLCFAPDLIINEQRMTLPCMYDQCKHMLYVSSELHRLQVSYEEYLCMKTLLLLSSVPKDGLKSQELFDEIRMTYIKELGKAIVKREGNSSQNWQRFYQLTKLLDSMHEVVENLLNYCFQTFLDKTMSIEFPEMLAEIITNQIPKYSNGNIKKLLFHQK
The target in experiment [12] is Cytochrome P450 2C9 (Homo sapiens) (UniProt P11712). Kind of experiment: qHTS Assay for Inhibitors and Substrates of Cytochrome P450 2C9 (AID 883). Also: potency is read from the fitted curve at half-maximal effect; nearly all actives have a fitted effect of over 60% in size. In a few lines:
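Turnover of Luciferin-H (100uM, KM) by 10nM human CYP2C9 was measured over 60 min at 37C with NADPH regeneration; inhibitors and some substrates reduce luminescence. Data normalized to sulphaphenazole 57uM.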

Experiment [13] has as its target Cytochrome P450 2C19 (Homo sapiens) (UniProt P33261). Nature of the experiment: qHTS Assay for Inhibitors and Substrates of Cytochrome P450 2C19 (AID 899). Also: potency is read from the fitted curve at half-maximal effect; nearly all actives have a fitted effect of over 60% in size. In a few lines:
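Reactions contain 5nM enzyme, 10uM Luciferin-H EGE (KM) and 50mM KPO4; compound preincubates 10 min at 37C, NADPH regeneration starts turnover for 60 min. Luminescence after detection reagent gives activity.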

Experiment [14] can be described thus: AP1 Signaling Pathway (AID 357; active = well fitted curve in either direction with a large enough effect, not every such curve was filed as active;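 also: ME-180 reporter cells stimulated with EGF at its EC50 level; % is scaled to controls: 0 for no effect and ±100 for the full control effect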). To be noted: ME-180 (cervical carcinoma) AP-1-bla reporter, EGF-induced, beta-lactamase ratio, 5 h; at 38 µM (top of the series). The essentials:
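A ratiometric CCF4 readout (405 nm excitation; 460 and 530 nm emission) quantified AP-1-driven beta-lactamase in ME-180 cells after 5 h with compound and EC50 EGF; AC50 values were derived for activators and inhibitors.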

A short description of experiment [15]: NFAT Signaling Pathway (AID 444; active = well fitted curve in either direction with a large enough effect, not every such curve was filed as active;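 also: carbachol stimulus at about its EC50 of 1 µM final; % is scaled to controls: 0 for no effect and ±100 for the full control effect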). To be noted: Jurkat NFAT-bla M1, carbachol, beta-lactamase ratio, 5 h; at 38 µM (top of the series). The essentials:
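Read-out: CCF4 FRET ratio (460 nm/530 nm) after 1 h RT dye loading, used for %activity and AC50 from titration series. Cells: Jurkat NFAT-β-lactamase/M1 line, treated with compound plus 1 uM carbachol for 5 h, 37 °C.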

Experiment [16] in a line: qHTS Assay for Identification of Small Molecule Antagonists for NFkB Signaling Pathway (AID 895; active = well fitted inhibition curve with a large enough effect in the signal ratio, with a control signal flat, not every such curve was filed as active; the % refers to the signal ratio; also: % is scaled to controls: 0 for no effect and ±100 for the full control effect). The essentials:
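Beta-lactamase reporter read-out (460 and 530 nm emission ratio, 405 nm excitation, 2 hrs substrate loading RT) after 5 hr stimulation with 10 pM TNF alpha in compound-treated NFkB-bla ME-180 cells in low-serum medium.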

Experiment [17] is described as follows: qHTS Assay for Identification of Small Molecule Agonists for Thrombopoietin (TPO) Signaling Pathway (AID 917). Also: % is scaled to controls: 0 for no effect and ±100 for the full control effect. The essentials: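 Cell-based luciferase reporter screen. Mouse Ba/F3 line stably expressing human TPO receptor; IL-3 removed overnight before plating. Co-treatment with compound and EC50 TPO (26 pM), 24 hrs at 37 C, then luminescence.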
The target in experiment [18] is Muscarinic acetylcholine receptor M1 (Rattus norvegicus) (UniProt P08482). Nature of the experiment: qHTS Assay for Antagonists of Acetylcholine Muscarinic M1 Receptor: Kinetic Measurement of Intracellular Calcium Response (AID 943).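 Also: Fluo-4 calcium signal as peak divided by basal fluorescence over 4 min; nearly all actives have a fitted effect of over 75% in size.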 In a few lines:
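Read-out: peak over basal Fluo-4 fluorescence, kinetic at 1 Hz for 4 min after EC80 carbachol (100 nM final). Rat M1-CHO cells, dye loaded 1 h at 37C, compound added 10 min before agonist.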

For experiment [19], the target named is Pyruvate kinase (Leishmania mexicana) (UniProt Q27686). Nature of the experiment: qHTS Validation Assay for Inhibitors of Leishmania Mexicana Pyruvate Kinase (AID 945).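 Also: 0% = DMSO only neutral control wells.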 In a few lines: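 Substrate mix (0.5 mM PEP, 0.1 mM ADP, 7 mM MgCl2, 50 mM KCl, pH 7.2 imidazole) received compound by pin tool, then 0.2 nM LmPYK E451W. After 1 h at room temperature, PKLight was added and luminescence measured.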

Experiment [20] addresses Pyruvate kinase PKM (Homo sapiens) (UniProt P14618). Kind of experiment: qHTS Assay for Activators of Human Muscle Pyruvate Kinase (AID 954; active = well fitted curve in the direction sought with a large enough effect, not every such curve was filed as active;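 also: 0% = uninhibited enzyme and -100% = no enzyme or full thiadiazolimine inhibition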). In a few lines:
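Screening used highly purified human pyruvate kinase M2 under submaximal activity, with PEP at its Km and ADP below Km. After an hour at room temperature, ATP was read by luciferase luminescence.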

In experiment [21] the target is alpha-glucosidase (Oryza sativa, rice) (UniProt Q653V4). Kind of experiment: Counterscreen for Glucocerebrosidase Inhibitors: qHTS Assay for Rice alpha-Glucosidase at pH 5.0 (AID 997).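 Also: 0% = full activity with enzyme and -100% = basal without enzyme.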 In a few lines:
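Endpoint fluorogenic assay at pH 5.0: compounds (0.7 nM to 77 uM) titrated against 4 nM rice enzyme and 400 uM 4-MU-alpha-glucoside for 20 min at room temperature; NaOH/glycine stop, read ex 365/em 440 nm, Hill-fitted AC50.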
(A counterscreen serves to expose hits that act by an unwanted route or on another target.)

[22] abbreviates: measured here: cell count channel max response.
Where [23] appears, read: measured here: lipid channel max response.

Results filed as inconclusive are left out. The source made the active and inactive calls. Unless noted, calls follow the shape of the dose curve; as a rule, active = well fitted curve in the direction sought with a large enough effect; inconclusive = small, poorly fitted or top-dose-only effect, or another doubt; inactive = no such curve, though single readings can be large; an effect the other way counts as inactive or inconclusive. Bounds are passed on as bounds.

Sequence of Cytochrome P450 1A2 (Homo sapiens) (P05177 whole entry, looked up): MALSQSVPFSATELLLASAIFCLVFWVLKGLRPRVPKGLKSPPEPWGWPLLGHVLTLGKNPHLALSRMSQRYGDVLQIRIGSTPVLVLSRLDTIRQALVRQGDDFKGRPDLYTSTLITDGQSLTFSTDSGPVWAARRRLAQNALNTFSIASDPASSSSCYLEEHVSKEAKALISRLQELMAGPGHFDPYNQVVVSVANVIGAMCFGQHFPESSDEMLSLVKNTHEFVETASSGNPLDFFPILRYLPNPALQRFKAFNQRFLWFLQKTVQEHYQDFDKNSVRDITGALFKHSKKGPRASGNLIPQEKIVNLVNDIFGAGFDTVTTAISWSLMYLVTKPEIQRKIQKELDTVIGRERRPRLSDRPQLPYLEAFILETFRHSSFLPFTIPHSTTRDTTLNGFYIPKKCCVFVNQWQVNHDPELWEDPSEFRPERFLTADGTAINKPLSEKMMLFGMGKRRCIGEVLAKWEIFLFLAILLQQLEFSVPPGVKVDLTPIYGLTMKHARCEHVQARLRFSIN
Sequence of 3',5'-cyclic-AMP phosphodiesterase 4B (Homo sapiens) (Q07343 whole entry, looked up): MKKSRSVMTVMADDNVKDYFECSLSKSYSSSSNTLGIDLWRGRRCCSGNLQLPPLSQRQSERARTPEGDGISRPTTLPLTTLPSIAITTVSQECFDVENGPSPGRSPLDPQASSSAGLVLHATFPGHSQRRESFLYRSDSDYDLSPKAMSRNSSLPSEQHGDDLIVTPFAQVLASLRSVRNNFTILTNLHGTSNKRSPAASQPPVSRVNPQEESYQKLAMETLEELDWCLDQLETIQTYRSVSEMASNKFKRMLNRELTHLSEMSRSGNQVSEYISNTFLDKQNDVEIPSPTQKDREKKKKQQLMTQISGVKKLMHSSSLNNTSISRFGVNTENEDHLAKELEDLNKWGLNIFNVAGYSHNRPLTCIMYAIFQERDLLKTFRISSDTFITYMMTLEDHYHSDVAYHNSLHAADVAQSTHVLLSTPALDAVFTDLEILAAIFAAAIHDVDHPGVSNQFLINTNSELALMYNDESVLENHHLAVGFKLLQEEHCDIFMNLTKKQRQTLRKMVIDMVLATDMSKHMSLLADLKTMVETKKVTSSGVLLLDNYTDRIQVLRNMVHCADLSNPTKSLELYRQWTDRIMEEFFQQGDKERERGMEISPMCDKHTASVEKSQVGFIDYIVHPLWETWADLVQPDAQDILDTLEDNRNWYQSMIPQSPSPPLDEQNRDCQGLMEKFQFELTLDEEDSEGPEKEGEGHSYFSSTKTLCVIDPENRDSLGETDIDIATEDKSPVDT
Sequence of Cytochrome P450 2C9 (Homo sapiens) (P11712 whole entry, looked up): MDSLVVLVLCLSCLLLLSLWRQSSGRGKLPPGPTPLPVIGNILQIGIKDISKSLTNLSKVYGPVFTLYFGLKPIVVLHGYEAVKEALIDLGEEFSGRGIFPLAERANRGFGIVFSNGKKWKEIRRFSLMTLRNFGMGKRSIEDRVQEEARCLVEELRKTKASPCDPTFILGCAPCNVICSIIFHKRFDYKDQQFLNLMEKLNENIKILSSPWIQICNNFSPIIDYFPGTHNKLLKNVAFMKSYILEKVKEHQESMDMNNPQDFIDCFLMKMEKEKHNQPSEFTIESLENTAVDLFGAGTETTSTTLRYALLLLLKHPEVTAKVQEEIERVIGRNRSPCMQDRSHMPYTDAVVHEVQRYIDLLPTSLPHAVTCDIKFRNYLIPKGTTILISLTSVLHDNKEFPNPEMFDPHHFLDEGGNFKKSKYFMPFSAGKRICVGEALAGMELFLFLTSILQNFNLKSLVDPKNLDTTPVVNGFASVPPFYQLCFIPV

In the case of `CCOC(=O)[C@H](N)/C=C(\C)CP(=O)(O)O`, the Potency result in experiment [1], in [3], in experiment [4], in [7], in experiment [8] and in experiment [9] was “inactive” in each case. Also, the Potency in experiment [2] was > 46 µM (inactive); in experiment [5] it was 2 µM (active). The activity change, negative = inhibition in [6] is -3.23% (inactive). Further, the max response in experiment [6] (setting [22]) is 1.46%; in experiment [6] (setting [23]), -0.232%.

On to `C/C=C\C[C@@H](C)[C@@H](O)[C@H]1C(=O)N[C@@H](CC)C(=O)N(C)CC(=O)N(C)[C@@H](CC(C)C)C(=O)N[C@@H](C(C)C)C(=O)N(C)[C@@H](CC(C)C)C(=O)N[C@@H](C)C(=O)N[C@H](C)C(=O)N(C)[C@@H](CC(C)C)C(=O)N(C)[C@@H](CC(C)C)C(=O)N(C)[C@@H](C(C)C)C(=O)N1C`, for which the Potency result in experiment [3] and in [9] was “inactive” each time. For the same compound, the Potency in experiment [10] was 24.8 µM (active).

For `Cc1cc(C(=O)O)ccc1[C@H](N)C(=O)O`, the Potency in experiment [11] was > 46 µM (inactive). The Potency result in experiment [3], in experiment [7], in experiment [8] and in experiment [9] was “inactive” throughout. In addition, in experiment [6], the activity change, negative = inhibition was 1.88% (inactive). For the same compound, the figures for the max response in experiment [6] (setting [22]) and in experiment [6] (setting [23]) were 7.87% and 9.03%, respectively.

As for `Nc1nc(Nc2ccccc2)nc2c1ncn2[C@@H]1O[C@@H](CO)[C@H](O)[C@H]1O`, the Potency in experiment [11] is > 46 µM (inactive); in experiment [2], > 46 µM (inactive); in experiment [12], 0.794 µM (active); in [13], 0.631 µM (active). For the same compound, the activity change, negative = inhibition in experiment [6] was -4.73% (inactive). The max response in [6] (setting [22]) was -2.49%; in experiment [6] (setting [23]), -4.59%. For the same compound, the Potency result in [7] and in [9] was “inactive” throughout.

As for `NS(=O)(=O)c1cc2c(cc1Cl)N[C@@H]([C@@H]1C[C@@H]3C=C[C@H]1C3)NS2(=O)=O`, the values for the activity change, negative = inhibition in [14] and in experiment [15] were -0.109% (inactive) and 4.22% (inactive), respectively. Moreover, the Potency result in [1], in experiment [3], in [4], in experiment [16], in [17] and in experiment [18] was “inactive” throughout. Further, the Potency result in [19], in experiment [8] and in experiment [9] was “inactive” in each case. Besides, the Potency in experiment [11] and in [2] was > 46 µM (inactive) throughout. Besides, the compound was called inactive in experiment [20] and in [21].

For `CCNCCCNCCCCNCCCNCC`, the Potency in [11] and in [2] was > 46 µM (inactive) throughout. Also, the Potency result in experiment [3], in experiment [4], in [7], in experiment [8] and in experiment [9] was “inactive” in each case. In addition, in [6], the activity change, negative = inhibition is 2.21% (inactive). For the same compound, the max response in experiment [6] (setting [22]) was 15.1%; in experiment [6] (setting [23]) it was 18.1%.
